Assay results reported in PubChem BioAssay (NCI).
The panel holds about 79,000 compounds, 15% with a hit somewhere; the sample as a whole holds those more often. Active and inactive are the calls of the source. No stated cut-off is given here; in the data, active means growth inhibition above about 70%; inactive means the rest.

How the values were obtained:
[1] = NCI Yeast Anticancer Drug Screen. Data for the rad52 strain (AID 147);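 further: 0% = growth of vehicle-treated control cultures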; details: S. cerevisiae rad52 mutant growth inhibition, active compounds read high
Outline: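 Compounds are applied to a genetically defined yeast strain lacking normal DNA damage repair, and inhibition of growth is expressed relative to cultures given vehicle only.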

[2] = NCI Yeast Anticancer Drug Screen. Data for the wt1 strain (AID 149);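 further: 0% = growth of vehicle-treated wt1 cultures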; details: S. cerevisiae wt1 strain (SPY 50644) growth inhibition, active compounds read high
Outline: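 Growth inhibition read against vehicle controls after compound exposure of the wt1 yeast strain.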

[3] = NCI Yeast Anticancer Drug Screen. Data for the rad50EPP+ strain (AID 151);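 further: 0% = growth of vehicle-treated control cultures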; details: S. cerevisiae rad50 mutant strain, active compounds read high
Outline: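 Compounds were applied to the rad50EPP+ yeast strain, which bears a defined DNA repair alteration, and growth inhibition was determined relative to vehicle-treated cultures.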

[4] = NCI Yeast Anticancer Drug Screen. Data for the mgt1 strain (AID 153); details: S. cerevisiae mgt1 mutant growth inhibition, active compounds read high
Outline: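 Strain: mgt1 yeast, one of a set carrying defined DNA damage repair or cell cycle control alterations. Compound-treated growth compared with vehicle.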

[5] = NCI Yeast Anticancer Drug Screen. Data for the rad50 strain (AID 155);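 further: 0% = growth of vehicle-only cultures of the same strain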; details: S. cerevisiae rad50 strain growth inhibition, active compounds read high
Outline: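 Readout: growth inhibition relative to vehicle-treated cultures. Compound exposure was carried out in a genetically defined yeast strain deficient in DNA damage repair.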

[6] = NCI Yeast Anticancer Drug Screen. Data for the mec2-1 strain (AID 157); details: S. cerevisiae mec2-1 strain, active compounds read high
Outline: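 Strain: mec2-1 (DNA repair/cell cycle alteration). Compound exposure, then growth measured; inhibition expressed relative to vehicle.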

[7] = NCI Yeast Anticancer Drug Screen. Data for the rad14 strain (AID 159);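 further: 0% = growth of vehicle-treated control cultures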; details: S. cerevisiae rad14 strain growth inhibition, active compounds read high
Outline: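 Growth inhibition vs vehicle controls; genetically altered yeast strain (DNA damage repair defect) treated with test compounds.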

[8] = NCI Yeast Anticancer Drug Screen. Data for the sgs1 mgt1 strain (AID 161);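 further: 0% = growth of cultures given vehicle only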; details: S. cerevisiae sgs1 mgt1 strain, active compounds read high
Outline: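 Inhibition of yeast growth, normalised to vehicle-treated controls, is reported for a strain bearing genetic alterations in DNA damage repair.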

[9] = NCI Yeast Anticancer Drug Screen. Data for the CLN2oe strain (AID 163);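 further: 0% = growth of vehicle-only control cultures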; details: S. cerevisiae CLN2oe strain, active compounds read high
Outline: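 Growth of a genetically modified yeast strain is measured after compound exposure and compared with cultures given vehicle alone.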

[10] = NCI Yeast Anticancer Drug Screen. Data for the cln2 rad14 strain (AID 165);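 further: 0% = growth equal to vehicle treated cultures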; details: S. cerevisiae cln2 rad14 strain, active compounds read high
Outline: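 Compounds are applied to the cln2 rad14 yeast strain, and growth is then compared with that of vehicle-treated cultures to give inhibition.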

[11] = NCI Yeast Anticancer Drug Screen. Data for the bub3 strain (AID 167); details: S. cerevisiae bub3 mutant strain, active compounds read high
Outline: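 Readout: yeast growth inhibition, expressed relative to vehicle-only wells. The test organism is a mutant strain from a panel with lesions in DNA repair or checkpoint genes.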

[12] = NCI Yeast Anticancer Drug Screen. Data for the wt2 strain (AID 169);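 further: 0% = growth of vehicle-treated yeast cultures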; details: S. cerevisiae wt2 strain growth inhibition, active compounds read high
Outline: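 This strain belongs to a panel of yeast strains with defined genetic alterations in DNA damage repair or cell cycle control. Compounds are applied, and growth inhibition is measured against vehicle-treated cultures.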

[13] = NCI Yeast Anticancer Drug Screen. Data for the mlh1 strain (AID 171);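 further: 0% = growth of vehicle-treated control cultures of the same strain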; details: S. cerevisiae mlh1 strain growth inhibition, active compounds read high
Outline: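 Growth of the mutant yeast strain after compound exposure, expressed as inhibition relative to vehicle-only controls.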

[14] = NCI Yeast Anticancer Drug Screen. Data for the sgs1 strain (AID 173);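 further: 0% = growth of vehicle-only control cultures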; details: S. cerevisiae sgs1 mutant, active compounds read high
Outline: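 Growth of a yeast strain bearing a defined genetic alteration is measured after compound treatment. Inhibition is expressed relative to vehicle-only controls.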

[15] = NCI Yeast Anticancer Drug Screen. Data for the mlh1 rad18 strain (AID 175); details: S. cerevisiae mlh1 rad18 strain growth inhibition, active compounds read high
Outline: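 Read-out is yeast growth inhibition, calculated against vehicle-only controls. The compound was applied to a strain engineered with DNA damage repair alterations.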

[16] = NCI Yeast Anticancer Drug Screen. Data for the rad18 strain (AID 177); details: S. cerevisiae rad18 mutant growth inhibition, active compounds read high
Outline: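 Growth of the mutant yeast strain after compound exposure, normalised to vehicle-only cultures.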

[17] = at 5.0 µM (retest, dose inferred, filed as 0.5)
[18] = at 50.0 µM (retest, dose inferred, filed as 5.0)

Measured: growth inhibition

C/C1=C/C2OC(=O)C3(C)C2C(CC2(C)OC1=CC2=O)OC3(O)C(C)C (stereo unspecified)
active: [3]; at 33.0 µM 72% | [3]; at 100.0 µM 91% | [4]; at 100.0 µM 93% | [8]; [18] 87% | [8]; at 50.0 µM 82.4% | [12]; at 33.0 µM 79% | [12]; at 100.0 µM 91% | [13]; at 100.0 µM 90% | [14]; at 33.0 µM 72% | [14]; at 100.0 µM 92%
inactive: [1]; at 1.2 µM -27% | [1]; at 3.7 µM -33% | [1]; at 11.0 µM -32% | [1]; at 33.0 µM -60% | [1]; at 100.0 µM -39% | [2]; at 1.2 µM -23% | [2]; at 3.7 µM -29% | [2]; at 11.0 µM -42% | [2]; at 33.0 µM -16% | [2]; at 100.0 µM -33% | [3]; at 1.2 µM -9% | [3]; at 3.7 µM -1% | [3]; at 11.0 µM 32% | [4]; at 1.2 µM -21% | [4]; at 3.7 µM -18% | [4]; at 11.0 µM 8% | [4]; at 33.0 µM 68% | [5]; at 1.2 µM -25% | [5]; at 3.7 µM -29% | [5]; [17] 16% | [5]; at 11.0 µM -38% | [5]; at 33.0 µM -57% | [5]; [18] 21% | [5]; at 50.0 µM 6.75% | [5]; at 100.0 µM -47% | [6]; at 1.2 µM -16% | [6]; at 3.7 µM -27% | [6]; [17] 18% | [6]; at 11.0 µM -27% | [6]; at 33.0 µM -18% | [6]; [18] 24% | [6]; at 50.0 µM -27.4% | [6]; at 100.0 µM -24% | [7]; at 1.2 µM -27% | [7]; at 3.7 µM -20% | [7]; at 11.0 µM -34% | [7]; at 33.0 µM -39% | [7]; at 100.0 µM -16% | [8]; [17] 21% | [9]; at 1.2 µM 4% | [9]; at 3.7 µM 22% | [9]; at 11.0 µM 13% | [9]; at 33.0 µM 0% | [9]; at 100.0 µM 10% | [10]; [17] 27% | [10]; [18] 29% | [10]; at 50.0 µM 7.4% | [11]; at 1.2 µM -8% | [11]; at 3.7 µM -19% | [11]; [17] 22% | [11]; at 11.0 µM -20% | [11]; at 33.0 µM -35% | [11]; [18] 16% | [11]; at 50.0 µM -16.7% | [11]; at 100.0 µM -28% | [12]; at 1.2 µM 8% | [12]; at 3.7 µM 21% | [12]; at 11.0 µM 27% | [13]; at 1.2 µM 21% | [13]; at 3.7 µM 5% | [13]; at 11.0 µM 31% | [13]; at 33.0 µM 60% | [14]; at 1.2 µM 5% | [14]; at 3.7 µM -1% | [14]; at 11.0 µM 26% | [15]; [17] 24% | [15]; [18] 32% | [15]; at 50.0 µM -6.1% | [16]; at 1.2 µM -6% | [16]; at 3.7 µM -33% | [16]; at 11.0 µM -38% | [16]; at 33.0 µM -44% | [16]; at 100.0 µM -37%

CC12CCC(CC(=O)/C1=C(/Br)I)C2(C)C (stereo unspecified)
active: [5]; [18] 80% | [5]; at 50.0 µM 81% | [6]; [18] 95% | [6]; at 50.0 µM 90.4% | [8]; [18] 93% | [8]; at 50.0 µM 84.3% | [11]; [18] 94% | [11]; at 50.0 µM 78.3% | [15]; [18] 96% | [15]; at 50.0 µM 83.2%
inactive: [1]; at 1.2 µM 2% | [1]; at 3.7 µM 3% | [1]; at 11.0 µM 5% | [1]; at 33.0 µM 13% | [1]; at 100.0 µM 3% | [2]; at 1.2 µM -3% | [2]; at 3.7 µM -2% | [2]; at 11.0 µM -1% | [2]; at 33.0 µM -6% | [2]; at 100.0 µM -1% | [3]; at 1.2 µM 1% | [3]; at 3.7 µM 5% | [3]; at 11.0 µM 7% | [3]; at 33.0 µM 12% | [3]; at 100.0 µM 3% | [4]; at 1.2 µM -1% | [4]; at 3.7 µM -2% | [4]; at 11.0 µM 6% | [4]; at 33.0 µM -13% | [4]; at 100.0 µM 0% | [5]; at 1.2 µM 1% | [5]; at 3.7 µM -3% | [5]; [17] 1% | [5]; at 11.0 µM -18% | [5]; at 33.0 µM 14% | [5]; at 100.0 µM 5% | [6]; at 1.2 µM 0% | [6]; at 3.7 µM -2% | [6]; [17] -19% | [6]; at 11.0 µM -5% | [6]; at 33.0 µM 5% | [6]; at 100.0 µM -3% | [7]; at 1.2 µM 1% | [7]; at 3.7 µM 1% | [7]; at 11.0 µM 2% | [7]; at 33.0 µM 3% | [7]; at 100.0 µM 2% | [8]; [17] -9% | [9]; at 1.2 µM -1% | [9]; at 3.7 µM 4% | [9]; at 11.0 µM 2% | [9]; at 33.0 µM 0% | [9]; at 100.0 µM 6% | [10]; [17] 40% | [10]; [18] 68% | [10]; at 50.0 µM 63% | [11]; at 1.2 µM 5% | [11]; at 3.7 µM 11% | [11]; [17] -11% | [11]; at 11.0 µM 18% | [11]; at 33.0 µM 24% | [11]; at 100.0 µM 10% | [12]; at 1.2 µM -2% | [12]; at 3.7 µM -1% | [12]; at 11.0 µM 1% | [12]; at 33.0 µM 3% | [12]; at 100.0 µM 0% | [13]; at 1.2 µM 2% | [13]; at 3.7 µM -3% | [13]; at 11.0 µM 3% | [13]; at 33.0 µM 3% | [13]; at 100.0 µM -1% | [14]; at 1.2 µM -2% | [14]; at 3.7 µM -1% | [14]; at 11.0 µM 1% | [14]; at 33.0 µM 21% | [14]; at 100.0 µM 1% | [15]; [17] -18% | [16]; at 1.2 µM 3% | [16]; at 3.7 µM 10% | [16]; at 11.0 µM 31% | [16]; at 33.0 µM 39% | [16]; at 100.0 µM -1%
